In the library only some 21% were active in any assay of this set; here they are far more common.
NS1 function inh = qHTS Assay for Inhibitors of Influenza NS1 Protein Function. Potency, µM (highest dose often 46.1 µM), for the others: at the top dose activity, positive = more growth. 270,000 compounds, 0.4% hits. AID 2326, 2010; further: potency means the concentration at half of the fitted maximal effect; actives are rising curves; nearly all actives have a fitted effect of over 50% in size
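OD600 was taken as the measure of yeast growth restored by compound in an NS1-expressing S. cerevisiae strain. Cells had been washed out of glucose medium and diluted 1:100 into galactose -URA medium, pH 6.0.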
SARS PLP yeast = qHTS of Yeast-based Assay for SARS-CoV PLP; AID 485353, 2010; 330,000 compounds, 0.19% hits; S. cerevisiae expressing SARS-CoV PLpro, growth rescue; Potency, µM (doses to about 32.9 µM), inactives show at the highest dose activity, positive = growth rescue, most hits filed as activators; further: potency means the concentration at half of the fitted maximal effect; 0% is about no effect; nearly all actives have a fitted effect of over 55% in size
Shiga inhibitor = A qHTS for Small Molecule Inhibitors of Shiga Toxin; Vero cells, Shiga toxin protein synthesis inhibition reporter; inhibition, % at 38.7 µM; 290,000 compounds, 9.2% hits; AID 2315, 2010; in the data active means inhibition mostly above about 28%, no sharp cut-off; inactive means mostly below about 43%; further: 0% is about no effect
Pf growth 48h = Primary qHTS for delayed death inhibitors of the malarial parasite plastid, 48 hour incubation | P. falciparum luciferase growth in erythrocytes, 48 h | Potency, µM (doses to about 28.7 µM), inactives show at the top dose activity change, negative = inhibition, most hits filed as inhibitors | 310,000 compounds, 5.9% hits | AID 504832, 2011; active means well fitted inhibition curve with a large enough effect; inconclusive means small, poorly fitted or top-dose-only effect, or another doubt; inactive means no such curve, though single readings can be large or run the other way; further: potency means the concentration at half of the fitted maximal effect; on the % scale 0 is the no-effect control and ±100 the full control effect
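Luciferase-expressing parasites in RBCs, 2% Hct / 0.1% parasitemia final; RPMI 1640 + 0.5% Albumax; 37 C, 5% CO2, one generation; luminescence read-out, lower signal = inhibition.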
CHX counter = Cycloheximide Counterscreen for Small Molecule Inhibitors of Shiga Toxin | cell reporter, cycloheximide protein synthesis inhibition counterscreen | max response, % | 300,000 compounds, 12% hits | AID 2314, 2010; in the data active means max response mostly above about 13%, no sharp cut-off; inactive means mostly below about 14%; further: read at 38.3 µM for the half of the compounds with a filed dose; 0% is about no effect
Pf growth 96h = Primary qHTS for delayed death inhibitors of the malarial parasite plastid, 96 hour incubation | P. falciparum luciferase reporter growth, 96 h | Potency, µM (doses to about 28.7 µM), for the others: top-dose activity change, negative = inhibition, actives largely listed as inhibitors | 320,000 compounds, 6.9% hits | AID 504834, 2011; active means well fitted inhibition curve with a large enough effect; inconclusive means small, poorly fitted or top-dose-only effect, or another doubt; inactive means no such curve, though single readings can be large or run the other way; further: potency means the concentration at half of the fitted maximal effect; on the % scale 0 is the no-effect control and ±100 the full control effect
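Cell-based qHTS: luciferase-tagged P. falciparum in erythrocytes (2% hematocrit, 0.05% parasitemia final) incubated with compounds for 96 hours, 37 C, 5% CO2; luciferase detection reagent then added and luminescence measured.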
The depositor's hits bear a star; i = inactive; ? = inconclusive; / = no result given; + = active, no number; [ ] = remark or other dose. Unless noted, the call rests on the fitted dose curve.

SMILES	NS1 function inh	SARS PLP yeast	Shiga inhibitor	Pf growth 48h	CHX counter	Pf growth 96h
COC(=O)c1cc(S(=O)(=O)N2CCCCC2)c[nH]1	5%	6%	-7	-6%	4	?
Brc1ccc(C[n+]2ccccc2)cc1	/	-3%	/	2.9µM*	/	7.4µM*
CCN1CCN(C2CC(=O)NC2=O)CC1 (configuration not stated)	/	3%	-10	6%	6	8.3µM*
O=S(=O)(CCc1nc2ccccc2o1)c1ccc(Cl)c(Cl)c1	-2%	7%	-2	22%	-3	31%
CN(CC(=O)Nc1ccc(Cl)cc1)C(=O)C1CCCC1	/	0%	/	-17%	/	66%
Cc1nn2c(COc3ccc(NC(=O)c4ccccc4)cc3)nnc2c2ccccc12	-25%	15%	-16	?	3	6.6µM*
Cc1cc(NS(=O)(=O)c2ccc(NC(=S)Nc3ccc(Cl)cc3C)cc2)no1	-2%	-1%	7	20%	-2	0%
Cc1ccc(-c2csc3nc(=O)c(C)nn23)cc1	-4%	0%	-4	31%	6	5.2µM*
COc1ccc(N=Cc2c(O)c3ccccc3n2C(C)=O)cc1	-4%	-2%	52	?	14*	?
O=c1cc(N2CCCCC2)c(-c2ccccc2)nn1Cc1ccccc1Cl	-69%	-8%	-12	3.3µM*	-3	2.6µM*
CCOc1ccc(C(=O)NC(=S)Nc2cccnc2)cc1	6%	18%	0	89%	30*	2%
CN(C(=O)COC(=O)c1n[nH]c2ccccc12)c1ccccc1	-4%	0%	41	65%	27*	136%
Cc1c(OCc2ccc([N+](=O)[O-])cc2)ccc2c3c(c(=O)oc12)CCC3	14%	-7%	29	125%	31*	131%
Cc1nnc(SCC(=O)Nc2cccc(S(=O)(=O)N(C)c3ccccc3)c2)s1	-2%	-4%	-67	-8%	38*	?
O=C1NC(=O)N(Cc2ccc(F)cc2)C(=O)/C1=C\C=C\c1ccco1	-9%	-3%	11	-2%	-2	-2%
O=C(NNc1nc(-c2ccc(F)cc2)cs1)c1ccccc1	6%	5%	4	5.2µM*	5	8.3µM*
C/C(N)=C(/C#N)C(=O)CSc1nc2ccc(C)cc2[nH]1	-8%	-6%	86*	151%	56*	168%
O=C1NC2(CCCCC2)C(=O)N1c1ccc(Cl)cc1	-8%	-3%	19	15%	-2	4.7µM*
COc1ccc(/C=C/C(=O)c2cc(Cl)ccc2O)c(OC)c1	-1%	-1%	50*	?	25*	?
Cc1cccc(N(Cc2ccccc2)C(=O)C2CCN(C(=O)c3ccccc3C)CC2)c1	/	-9%	/	12µM*	/	10µM*
Cc1ccc(NC(=O)CSc2nnc(CNC(=O)c3ccco3)o2)cc1Cl	?	1%	-6	5%	-2	-14%
Oc1c(Br)cc(C=Nc2ccc3nc(-c4ccccc4)[nH]c3c2)c(O)c1Br	/	-2%	75*	?	52*	17%
COCCNC(=O)c1cc(-c2ccccc2)n(CC2CC(c3ccc(OC)cc3)=NO2)n1 (configuration not stated)	/	4%	/	-29%	/	?
Cc1nc2sc(-c3ccccc3)cc2c(=O)[nH]1	-71%	-17%	40	/	19*	131%
CCSc1nnc(NC(=O)CSc2nnc(CNC(=O)c3cc(OC)c(OC)c(OC)c3)o2)s1	4%	20%	-14	7%	-2	?
SMILES	NS1 function inh	SARS PLP yeast	Shiga inhibitor	Pf growth 48h	CHX counter	Pf growth 96h
Cc1cc(C)n2nc(SCC(=O)NC(=O)c3ccc(OC(F)F)cc3)nc2n1	/	1%	/	/	/	/
O=C(Nc1ccccc1N1CCOCC1)c1cccc(S(=O)(=O)N2CCOCC2)c1	/	7%	/	?	/	4.7µM*
CCOC(=O)Cc1nc2cc(Cl)ccc2o1	2%	-1%	-6	27%	-1	2%
O=C(Cc1cccs1)N/N=C/C=C/c1ccco1	1%	-1%	+	92%	26*	?
COc1ccc(CCNc2cc(C)nc3c(-c4ccccc4)cnn23)cc1OC	23%	-34%	+	-24%	48*	-5%
Cc1ccc(C(=O)N2CCN(CCNC(=O)C(=O)NCc3ccc(Cl)cc3)CC2)cc1	-8%	-3%	-4	-8%	-6	?
O=C(O)c1cc2ccccc2c(N=Nc2cccnc2)c1O	-2%	-1%	-2	-12%	-3	2.9µM*
CCC(NC(=O)NC1CCCCC1)c1ccccc1 (configuration not stated)	-1%	-1%	-5	7%	0	i
COc1cc(OC)cc(-c2c(-c3cccs3)c3cc(-c4ccc(OC)c(OC)c4)ccc3n2C)c1	/	-9%	/	6.6µM*	/	?
O=C(Nc1ccc(CN2CCS(=O)(=O)CC2)cc1)c1ccc(F)cc1	-3%	-1%	12	36%	5	11%
Cc1cc(C)n2nnnc2n1	6%	0%	24	-4%	1	30%
O=C1/C(=C/c2ccc([N+](=O)[O-])cc2)Oc2cc(O)ccc21	-43%	-6%	67*	55%	40*	41%
CC(=O)N1c2ccc(S(=O)(=O)NCCC(=O)NCCc3cccc(C)c3)cc2CC1C (configuration not stated)	1%	23%	-9	-15%	-12	54%
CC(OC(=O)c1nccnc1N)C(=O)Nc1ccc(S(=O)(=O)N2CCCC2)cc1 (configuration not stated)	/	-1%	/	-15%	/	-7%
Cc1ccc2nc(-c3ccccn3)cc(C(=O)N3CCN(c4ncccn4)CC3)c2c1	-15%	-9%	-3	22%	-2	2.6µM*
Cc1cc(OCC(=O)N(Cc2cccs2)C2CCS(=O)(=O)C2)ccc1Cl (configuration not stated)	-6%	4%	6	-13%	-2	?
CC1(C)C=Cc2cc3ccc(=O)oc3cc2O1	-4%	-1%	62*	84%	53*	?
CC(=O)c1cccc(NC(=O)COC(=O)c2n[nH]c3ccccc23)c1	/	3%	102*	11%	19*	32%
COC(=O)Cn1cc(C#N)c2ccccc21	6%[9.22 µM]	-3%	27	-3%	-2	30%
